# From PubChem BioAssay
# Shown are actives, neighbours in structure and some others; about 3.8% of the full set was active somewhere.
# ATXN2 expr inh – ATXN2 expression inhibition; HEK-293 ATXN2-luciferase reporter, luminescence, 24 h; Potency, µM (doses to about 57 µM), without a hit: at the top dose activity change, negative = inhibition, actives largely listed as inhibitors; 360,000 tested, 0.72% active; note: % is set by controls: 0 for no effect and ±100 for the full control effect; nearly all actives have a fitted effect of over 55% in size
#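 ATXN2-luciferase reporter cells (luciferase flanked by upstream and downstream ATXN2 gene portions) were treated 24 h at 37 °C with compounds at up to 57 uM. SteadyGlo luminescence gave expression; GF-AFC fluorescence gave viability.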
# HepG2 viability – HepG2 cytotoxicity, counter-screen for TGF-b inhibitors. Potency, µM (top dose mostly 46.1 µM), for inactives: at the highest dose activity change, negative = cytotoxicity, most hits filed as cytotoxic. 410,000 tested, 0.76% active. AID 588856. HepG2 CAGA-GFP viability, ATP luminescence, 18 h
#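 CellTiter-Glo luminescence gave cytotoxicity after 18 hours at 37 degrees C. The cells were HepG2 CAGA-GFP in 1% FBS DMEM, stimulated with 500 pg/mL TGF-beta after compound addition. %Activity was normalised to no-cell wells (complete cell-killing) and DMSO (no toxicity), and curves were fitted and classified.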
# S2 tox – viability counter-screen for ATXN expression inhibitors. 400,000 tested, 0.49% active. Potency, µM (top dose mostly 56.7 µM), usual class: cytotoxic. S2 cells (HEK-293 line with an ATXN2-luciferase reporter) viability, CellTiter-Fluor protease fluorescence, 24 h; note: nearly all actives have a fitted effect of over 40% in size
# Nrf2 inh – Nrf2 pathway inhibition. A549 ARE-Fluc reporter, luciferase luminescence, 18-24 h. 360,000 tested, 2.1% active. Potency, µM (top dose mostly 46 µM), inactives show at the top dose activity change, negative = inhibition, usual class: inhibitors. AID 504444; note: % is set by controls: 0 for no effect and ±100 for the full control effect; nearly all actives have a fitted effect of over 60% in size
#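 Quantitative HTS in A549 cells stably bearing an antioxidant response element-firefly luciferase construct. Inhibition of Nrf2-driven transcription was scored by luminescence after 18-24 h of compound exposure at 37 °C.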
# A549 tox-1 – counter-screen for Nrf2 inhibitors: cytotoxicity in A549 cells; AID 504648; Potency, µM (highest dose often 46 µM), for the others: at the top dose activity change, negative = cytotoxicity, most hits filed as inhibitors; 390,000 tested, 0.16% active; A549 ARE-Fluc cells, CellTiter-Fluor viability, 18-24 h; note: % is set by controls: 0 for no effect and ±100 for the full control effect
#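 A549 ARE-Fluc cells in 5% FBS OPTI-MEM, 5000 cells/well, rested 2 h then exposed to compounds in concentration-response for 18-24 h at 37 °C. Viability by CellTiter-Fluor fluorescence (Ex 405/Em 525) after 30 min; luciferase luminescence (BugLite, 15 min, RT) read afterwards.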
# TGFb inhibitor – blocks TGF-b signaling | HepG2 CAGA-GFP TGF-b/SMAD3 reporter, GFP fluorescence, 18 h; TGF-beta stimulated, 500 pg/mL final | Potency, µM (highest dose often 46.1 µM), for the others: top-dose activity, negative = inhibition, hits mostly inhibitors | 410,000 tested, 1.2% active; note: % is set by controls: 0 for no effect and ±100 for the full control effect; nearly all actives have a fitted effect of over 65% in size
#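 Using HEPG2 CAGA-GFP reporter cells at 1000 cells/well, we pinned test compounds, stimulated with recombinant TGF-beta (500 pg/mL final) and measured total well GFP after 18 h.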
# FLuc counter 3 – firefly luciferase inhibition, Nrf2 hit validation | shares compounds with Nrf2 inh | purified firefly luciferase, luminescence inhibition | Potency, µM (top dose mostly 57.5 µM), for inactives: top-dose activity change, negative = inhibition, actives largely listed as inhibitors | 1,400 tested, 4% active | AID 720522; note: % is set by controls: 0 for no effect and ±100 for the full control effect; nearly all actives have a fitted effect of over 65% in size
# Target sequence (P08659 whole entry, looked up): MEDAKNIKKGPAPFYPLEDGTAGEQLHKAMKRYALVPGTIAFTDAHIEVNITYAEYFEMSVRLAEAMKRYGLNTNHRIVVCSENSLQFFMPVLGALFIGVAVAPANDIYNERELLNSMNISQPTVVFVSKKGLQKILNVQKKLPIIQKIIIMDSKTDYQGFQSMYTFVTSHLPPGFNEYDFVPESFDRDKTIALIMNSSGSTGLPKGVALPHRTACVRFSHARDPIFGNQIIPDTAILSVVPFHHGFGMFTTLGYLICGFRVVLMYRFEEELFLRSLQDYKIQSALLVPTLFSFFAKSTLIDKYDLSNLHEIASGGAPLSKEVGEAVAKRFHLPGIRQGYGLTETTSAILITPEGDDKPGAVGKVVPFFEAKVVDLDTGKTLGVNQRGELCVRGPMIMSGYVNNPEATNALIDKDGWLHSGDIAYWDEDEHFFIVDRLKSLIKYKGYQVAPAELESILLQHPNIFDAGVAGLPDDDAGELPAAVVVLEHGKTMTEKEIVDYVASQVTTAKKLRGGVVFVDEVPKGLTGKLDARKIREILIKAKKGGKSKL
# A549 tox-2 – A549 cytotoxicity, Nrf2 inhibitor counterscreen; shares compounds with Nrf2 inh; A549 ARE-Fluc cells, cytotoxicity counterscreen; Potency, µM (doses to about 46.1 µM), inactives show at the highest dose activity change, negative = cytotoxicity, actives largely listed as inhibitors; 1,400 tested, 2% active;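 note: cells exposed to compounds for 18 to 24 hours; % is set by controls: 0 for no effect and ±100 for the full control effect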
# Nrf2 ARE inh – reduces Nrf2 ARE reporter signal in A549 cells; shares compounds with Nrf2 inh; Potency, µM (titrated, usually from 46.1 µM), for inactives: at the highest dose activity change, negative = inhibition, most hits filed as inhibitors; A549 ARE-firefly luciferase reporter, luminescence; AID 720524; 1,400 tested, 74% active; note: % is set by controls: 0 for no effect and ±100 for the full control effect; nearly all actives have a fitted effect of over 65% in size
# An asterisk follows results filed as active; i = inactive; ? = inconclusive; . = not tested or not shown; ! = not confirmed by another sample. Calls come from the whole dose curve; as a rule, active = well fitted curve in the direction sought with a large enough effect; inconclusive = small, poorly fitted or top-dose-only effect, or another doubt; inactive = no such curve, though single readings can be large; an effect the other way counts as inactive or inconclusive. Potency is the fitted concentration of half-maximal effect.
SMILES,ATXN2 expr inh,HepG2 viability,S2 tox,Nrf2 inh,A549 tox-1,TGFb inhibitor,FLuc counter 3,A549 tox-2,Nrf2 ARE inh
CC(C)Cn1c(N)c(C(=O)COC(=O)CC23CC4CC(CC(C4)C2)C3)c(=O)n(C)c1=O,?,-3%,?,2.1µM*,?,0%,-28%,-12%,.
COc1ccc(-c2c(C)sc(NC(=O)c3ccnn3C)c2C#N)cc1,-21%,9%,i,6.5µM*,-9%,9%,-14%,?,.
C/C(=N\NC(=O)c1cc(-c2cccc([N+](=O)[O-])c2)n[nH]1)c1ccccc1O,?,-32%,i,9.2µM*,?,?,-14%,-3%,?
Cc1cc(C(=O)OCC(=O)N2CC(=O)Nc3ccccc32)c(C)n1-c1ccc(F)cc1,-10%,-1%,i,9.2µM*,?,?,-16%,1%,16µM*
Cc1ccc(C)c(N2CCN(C(=O)CCS(=O)(=O)c3ccc4c(c3)NC(=O)C(C)S4)CC2)c1 (stereo not given),.,-22%,i,6.5µM*,-1%,?,1%,-15%,6.5µM*
CC(C(=O)Nc1ccc(O)cc1)c1cccc(C(=O)c2ccccc2)c1 (stereo not given),-35%,-2%,i,9.2µM*,-26%,-16%,-15%,2%,?
O=c1oc2ccccc2cc1-c1csc(Cc2nc(-c3ccc(Br)cc3)cs2)n1,-18%,-14%,?,2.9µM*,-16%,19%,2%,-3%,.
CC(Nn1cnnc1)c1cc(Cl)ccc1O (stereo not given),3%,8%,i,6%,1%,17%,.,.,.
COc1ccc(C(=O)N/N=C(\c2ccccc2)c2ccccn2)cc1,3.2µM*,-7%,10µM*,8.2µM*,?,?,2%,0%,?
Clc1ccc(/C=C/c2ccncc2)cc1Cl,.,-54%,.,.,.,?,0%,-39%,?
Cc1ccc(C(=O)Nc2nnc(S(=O)(=O)N3CCc4ccccc43)s2)cc1,2%,-26%,i,25%,0%,?,.,.,.
Cc1cc(N2O[C@H]3C=C[C@@H]2C3)no1,10%,3%,i,4%,-3%,23%,.,.,.
CC12CCC(=O)C=C1C(F)CC1C2C(O)CC2(C)C1CCC2(O)C(=O)CO (stereo not given),3%,-42%,i,0.058µM*,4%,-4%,0%,-5%,0.058µM*
CS(=O)(=O)Nc1cccc(C2=NN(C(=O)CCCC(=O)O)C(c3cccs3)C2)c1 (stereo not given),-20%,0%,i,13%,-1%,-5%,.,.,.
CCC(CC)C(=O)Nc1ccc(Sc2ccc([N+](=O)[O-])cc2)cc1,?,-32%,i,3.7µM*,?,?,1%,-10%,18µM*
C=CC[n+]1ccc(/C=C2\C=Cc3cc(C)ccc3N2CC)c2ccccc21,?,-47%,9.5µM*,7.3µM*,?,2.8µM*,?,?,.
O=C(Nc1c(C(=O)O)[nH]c2ccc(F)cc12)c1cccc(C(F)(F)F)c1,-1%,8%,i,-9%,-3%,0%,.,.,.
COc1ccc(NC(=O)CC2C(=O)N(c3ccc(OC)cc3)C(=O)N2Cc2ccc(OC)c(OC)c2)cc1 (stereo not given),-20%,-4%,?,-15%,-2%,-22%,.,.,.
CCO[C@@H]1O[C@H](C(COCc2ccccc2)OCc2ccccc2)[C@H](OCc2ccccc2)[C@H]1O (stereo not given in full),-18%,.,i,.,.,.,.,.,.
CN(C)CCNc1nc2sc3c(c2c(=O)n1-c1ccc(F)cc1)CCCCC3,-1%,-23%,i,2%,-14%,?,.,.,.
CN(C)S(=O)(=O)N1CCC(Oc2cccc(C(=O)NC3CCCCCC3)c2)CC1,-30%,-30%,i,2.6µM*,-16%,-10%,2%,?,0.073µM*
Cc1ccc2cc(CN(Cc3ccc4c(c3)OCO4)Cc3nnnn3Cc3ccco3)c(=O)[nH]c2c1,0%,6%,?,?,-19%,-24%,.,.,.
Oc1ccc(CCNc2ncnc3ccc(Cl)cc23)cc1,-14%,-20%,?,7.3µM*,-3%,-4%,-18%,-1%,7.3µM*
O=C(O)CCn1c(-c2ccccn2)nc2ccccc21,20%,0%,i,11%,2%,12%,.,.,.
O=C(CCn1c(=O)c2cccn2c2cccnc21)N1CCN(c2ccccc2)CC1,.,-19%,.,2%,7%,-8%,.,.,.
SMILES,ATXN2 expr inh,HepG2 viability,S2 tox,Nrf2 inh,A549 tox-1,TGFb inhibitor,FLuc counter 3,A549 tox-2,Nrf2 ARE inh
CCCCNc1cc(C(=O)O)cc(S(N)(=O)=O)c1Oc1ccccc1,1%,8%,i,5.8µM*,-3%,-4%,2%,-7%,6.5µM*
O=C(Nc1ccc([N+](=O)[O-])cc1)OC1CCS(=O)(=O)C1 (stereo not given),-5%,.,i,.,.,.,.,.,.
CSc1nn(Cc2ccc(Cl)cc2)c(N(C(C)=O)C(C)=O)c1S(=O)(=O)c1ccccc1,?,-51%,.,?,-13%,?,.,.,.
CC(C)(C)c1cc(C(=O)Nc2cccnc2)cc(C(=O)Nc2cccnc2)c1,-13%,-15%,i,9.2µM*,-20%,-12%,-5%,-5%,?
O=C(Nc1cccnc1)c1cn(-c2ccccc2)nc1-c1cccs1,5%,-23%,i,3%,-8%,-20%,.,.,.
CCCN(CC(=O)Nc1ccccc1OC)Cc1c(O)ccc2ccccc12,0%,-37%,i,-5%,-2%,?,.,.,.
CC1Sc2ccc(S(=O)(=O)N3CCN(c4ccccc4)CC3)cc2NC1=O (stereo not given),.,-19%,?,7.3µM*,-5%,?,-1%,-5%,?
CCc1nc2ccc(C(=O)Nc3cccc(OC)c3)cn2c1N(CC)Cc1cccc(Br)c1,?,-32%,?,.,.,?,.,.,.
Cc1nn(C)c(C)c1CN(C)S(=O)(=O)c1ccc2ccccc2c1,-19%,-39%,i,2.5µM*,-30%,-23%,1%,-1%,1.2µM*
COc1ccc(-c2csc(NC(=O)C3CCN(c4ncnc5sc(C)c(C)c45)CC3)n2)cc1OC,7.9µM*,-9%,i,4.1µM*,-15%,-24%,0%,-10%,6.5µM*
